# Reference: PubChem BioAssay (NCATS)
# Inconclusive results are not listed. This is one part of the list. Entries that show only a call come without a potency. The source made the active and inactive calls. Calls follow the shape of the dose curve; as a rule, active = well fitted curve in the direction sought with a large enough effect; inconclusive = small, poorly fitted or top-dose-only effect, or another doubt; inactive = no such curve, though single readings can be large; an effect the other way counts as inactive or inconclusive.
# Key:
# [1] = target: Rap guanine nucleotide exchange factor 3 (Homo sapiens) (UniProt O95398); experiment: Confirmatory qHTS for agonist of cAMP-regulated guanine nucleotide exchange factor 3 (EPAC1) (AID 1645881); also: nearly all actives have a fitted effect of over 75% in size; also: potency is read from the fitted curve at half-maximal effect;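 as to activation: EPAC1 catalysed release of BODIPY-GDP from Rap1B seen as fluorescence loss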
# [2] = target: Rap guanine nucleotide exchange factor 4 (Homo sapiens) (UniProt Q8WZA2); experiment: Confirmatory qHTS for agonist of cAMP-regulated guanine nucleotide exchange factor 4 (EPAC2) (AID 1645884);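 also: nucleotide exchange releases bodipy-GDP from Rap1 and this lowers its fluorescence; nearly all actives have a fitted effect of over 65% in size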; also: potency is read from the fitted curve at half-maximal effect
# [3] = target: Rap guanine nucleotide exchange factor 3 (Homo sapiens) (UniProt O95398); experiment: Counterscreen qHTS for agonist of cAMP-regulated guanine nucleotide exchange factor 3 (EPAC1) (AID 1645889); also: nearly all actives have a fitted effect of over 40% in size
# Outline: (§1)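 Measured: fluorescence of BODIPY-GDP bound to Rap1B, which falls as exchange proceeds. Conditions include 50 uM competing GDP, 5 and 30 min reads, and a later cAMP challenge for antagonist detection.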
# [4] = target: Flap endonuclease 1 (Homo sapiens) (UniProt P39748); experiment: qHTS Assay for the Inhibitors of FEN1: Confirmatory Assay for Cherry-picked Compounds (AID 720498); conditions: FEN1 flap cleavage, TAMRA/BHQ2 fluorogenic DNA substrate; also: potency is read from the fitted curve at half-maximal effect; nearly all actives have a fitted effect of over 60% in size
# Outline: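 FEN1 at 10 nM was preincubated with compound for 15 min at room temperature, then 50 nM (final) double-flap DNA substrate was added. TAMRA fluorescence released from the BHQ-2-quenched flap was read at 0 and 15 min (ex 525/em 598 nm).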
# [5] = target: Cytochrome P450 3A4 (Homo sapiens) (UniProt P08684); experiment: qHTS Assay for Inhibitors and Substrates of Cytochrome P450 3A4 (AID 884); also: potency is read from the fitted curve at half-maximal effect; nearly all actives have a fitted effect of over 50% in size
# Outline: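 20 nM human CYP3A4 with 25 uM Luciferin-PPXE (at KM) in 200 mM KPO4, preincubated 10 min with compound; NADPH regeneration started a 60 min RT reaction. Luciferin detected by luminescence, normalized to 57 uM ketoconazole as full inhibition.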
# [6] = target: Cytochrome P450 3A4 (Homo sapiens) (UniProt P08684); experiment: qHTS Assay for Activators of Cytochrome P450 3A4 (AID 885); also: nearly all actives have a fitted effect of over 65% in size
# Outline: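 Steps: enzyme/substrate mix dispensed; compound added, 10 min RT; NADPH regeneration solution added, 60 min RT; luciferin detection buffer stops reaction; 20 min later luminescence measured.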
# [7] = Confirmation and Secondary Assay for Modulators of Hemoglobin Beta Chain Splicing at IVS2 654 locus (AID 910);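 also: per-well total GFP intensity by laser scanning cytometry after 2-day treatment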
# Outline: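 HeLa cells stably carrying EGFP interrupted by mutant beta-globin IVS2-654 intron (CMV-driven) were treated with compound for 2 days at 37C; corrected splicing was scored as total peak GFP intensity per well (488 nm excitation, 500-520 nm emission).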
# [8] = Confirmation and Secondary Assay for Modulators of Hemoglobin Beta Chain Splicing at IVS2 705 locus (AID 930);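 also: HeLa cells stably expressing the EGFP-705 splicing reporter; GFP fluorescence per well restored by corrected splicing of the IVS2-705 intron in EGFP; series mostly up to about 46 µM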
# Outline: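 HeLa IVS2-705 EGFP reporter cells, 500/well, compound 2 d at 37C; correct splicing yields fluorescent EGFP. Control: 500 nM antisense PNA. Read-out: total peak GFP intensity.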
# [9] = target: Tumor susceptibility gene 101 protein (Homo sapiens) (UniProt Q99816); experiment: qHTS Assay for Iinhibitors of HIV-1 Budding by Blocking the Interaction of PTAP/TSG101: Hit Validation (AID 651600); also: potency is read from the fitted curve at half-maximal effect; nearly all actives have a fitted effect of over 70% in size
# Outline: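 Fluorescence polarization binding assay: Tsg101 binding domain (10 uM final) pre-dispensed with compounds, then FITC-labeled PTAP-motif peptide (50 nM final) added; 20 min at r.t. in HEPES pH 7.5 buffer with NaCl, Tween 20, EDTA, TCEP.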
# [10] = target: DNA dC->dU-editing enzyme APOBEC-3G (Homo sapiens) (UniProt Q9HC16); experiment: qHTS for inhibitors of Vif-A3G interactions: Validation (AID 588379)
# Outline: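 HeLa cells stably expressing Vif and A3G-eYFP, 700 cells/well, incubated overnight at 37 deg C, then exposed to compound overnight at 37 deg C. Inhibition of Vif-mediated degradation read as increased yellow fluorescence (Ex 488/Em 500-530) by laser-scanning cytometry.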
# [11] = target: Rap guanine nucleotide exchange factor 4 (Homo sapiens) (UniProt Q8WZA2); experiment: Confirmatory qHTS for antagonist of cAMP-regulated guanine nucleotide exchange factor 4 (EPAC2) (AID 1645885); also: nearly all actives have a fitted effect of over 25% in size
# [12] = target: Rap guanine nucleotide exchange factor 3 (Homo sapiens) (UniProt O95398); experiment: Counterscreen qHTS for antagonist of cAMP-regulated guanine nucleotide exchange factor 3 (EPAC1) (AID 1645888);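 also: fluorescence loss as bound BODIPY-GDP is released from Rap1B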
# Outline: as §1
# Sequence of Rap guanine nucleotide exchange factor 4 (Homo sapiens) (Q8WZA2 whole entry, looked up): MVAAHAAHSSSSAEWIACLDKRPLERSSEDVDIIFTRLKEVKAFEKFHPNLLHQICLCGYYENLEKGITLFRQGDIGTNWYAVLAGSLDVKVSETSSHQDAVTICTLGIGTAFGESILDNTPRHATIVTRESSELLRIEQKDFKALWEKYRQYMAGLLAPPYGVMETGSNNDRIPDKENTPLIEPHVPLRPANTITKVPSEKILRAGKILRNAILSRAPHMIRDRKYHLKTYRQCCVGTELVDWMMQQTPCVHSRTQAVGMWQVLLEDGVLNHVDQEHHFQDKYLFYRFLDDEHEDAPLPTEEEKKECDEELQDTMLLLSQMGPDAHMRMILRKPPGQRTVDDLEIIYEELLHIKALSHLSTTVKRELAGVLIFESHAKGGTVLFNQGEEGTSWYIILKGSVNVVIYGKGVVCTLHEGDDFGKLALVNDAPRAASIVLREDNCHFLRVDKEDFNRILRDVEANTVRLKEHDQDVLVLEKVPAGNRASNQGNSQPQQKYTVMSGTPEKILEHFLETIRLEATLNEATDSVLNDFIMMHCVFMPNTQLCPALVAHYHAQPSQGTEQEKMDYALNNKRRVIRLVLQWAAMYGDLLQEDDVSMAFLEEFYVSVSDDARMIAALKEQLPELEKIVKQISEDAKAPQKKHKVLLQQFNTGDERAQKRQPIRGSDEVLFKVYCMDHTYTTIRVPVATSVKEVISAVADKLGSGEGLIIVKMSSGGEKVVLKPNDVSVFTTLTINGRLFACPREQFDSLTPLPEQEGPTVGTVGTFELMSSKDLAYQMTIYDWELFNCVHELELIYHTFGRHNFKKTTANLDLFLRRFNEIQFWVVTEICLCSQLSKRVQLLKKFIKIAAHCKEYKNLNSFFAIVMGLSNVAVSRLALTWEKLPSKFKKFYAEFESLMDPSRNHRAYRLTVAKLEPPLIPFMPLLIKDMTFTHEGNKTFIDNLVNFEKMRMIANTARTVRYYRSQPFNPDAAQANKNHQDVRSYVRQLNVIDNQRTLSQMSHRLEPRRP
# Sequence of Rap guanine nucleotide exchange factor 3 (Homo sapiens) (O95398 whole entry, looked up): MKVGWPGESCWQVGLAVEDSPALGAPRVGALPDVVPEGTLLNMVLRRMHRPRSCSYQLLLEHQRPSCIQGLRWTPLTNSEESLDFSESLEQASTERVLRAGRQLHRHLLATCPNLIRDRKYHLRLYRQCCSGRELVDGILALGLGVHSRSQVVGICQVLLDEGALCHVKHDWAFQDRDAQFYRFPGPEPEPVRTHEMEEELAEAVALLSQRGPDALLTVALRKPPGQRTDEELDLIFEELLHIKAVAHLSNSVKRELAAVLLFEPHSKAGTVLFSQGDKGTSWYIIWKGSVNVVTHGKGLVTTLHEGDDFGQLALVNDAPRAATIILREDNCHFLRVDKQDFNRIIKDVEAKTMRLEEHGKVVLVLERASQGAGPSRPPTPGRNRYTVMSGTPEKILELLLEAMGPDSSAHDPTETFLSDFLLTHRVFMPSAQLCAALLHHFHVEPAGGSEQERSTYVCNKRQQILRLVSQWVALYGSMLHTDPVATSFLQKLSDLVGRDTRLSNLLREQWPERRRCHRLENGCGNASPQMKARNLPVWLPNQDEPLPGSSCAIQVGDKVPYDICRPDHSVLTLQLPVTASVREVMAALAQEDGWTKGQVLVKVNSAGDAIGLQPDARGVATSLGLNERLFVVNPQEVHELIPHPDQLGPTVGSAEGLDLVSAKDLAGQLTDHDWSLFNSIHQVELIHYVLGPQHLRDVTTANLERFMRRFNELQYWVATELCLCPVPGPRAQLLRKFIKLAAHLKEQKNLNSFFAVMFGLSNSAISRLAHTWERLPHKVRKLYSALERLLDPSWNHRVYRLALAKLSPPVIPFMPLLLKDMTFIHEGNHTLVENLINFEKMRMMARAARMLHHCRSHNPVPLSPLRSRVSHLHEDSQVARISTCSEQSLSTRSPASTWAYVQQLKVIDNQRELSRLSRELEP
# Sequence of Tumor susceptibility gene 101 protein (Homo sapiens) (Q99816 whole entry, looked up, the tested form may be a part): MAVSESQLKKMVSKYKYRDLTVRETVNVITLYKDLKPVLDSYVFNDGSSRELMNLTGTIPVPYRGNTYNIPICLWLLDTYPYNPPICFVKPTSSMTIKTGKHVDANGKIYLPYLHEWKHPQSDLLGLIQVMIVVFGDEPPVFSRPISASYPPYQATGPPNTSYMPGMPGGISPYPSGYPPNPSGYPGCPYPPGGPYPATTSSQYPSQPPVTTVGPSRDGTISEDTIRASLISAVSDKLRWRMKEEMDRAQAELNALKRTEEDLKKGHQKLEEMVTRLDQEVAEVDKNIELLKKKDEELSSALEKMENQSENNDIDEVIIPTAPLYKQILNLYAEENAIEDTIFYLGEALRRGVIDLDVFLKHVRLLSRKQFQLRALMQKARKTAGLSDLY
# Sequence of Cytochrome P450 3A4 (Homo sapiens) (P08684 whole entry, looked up): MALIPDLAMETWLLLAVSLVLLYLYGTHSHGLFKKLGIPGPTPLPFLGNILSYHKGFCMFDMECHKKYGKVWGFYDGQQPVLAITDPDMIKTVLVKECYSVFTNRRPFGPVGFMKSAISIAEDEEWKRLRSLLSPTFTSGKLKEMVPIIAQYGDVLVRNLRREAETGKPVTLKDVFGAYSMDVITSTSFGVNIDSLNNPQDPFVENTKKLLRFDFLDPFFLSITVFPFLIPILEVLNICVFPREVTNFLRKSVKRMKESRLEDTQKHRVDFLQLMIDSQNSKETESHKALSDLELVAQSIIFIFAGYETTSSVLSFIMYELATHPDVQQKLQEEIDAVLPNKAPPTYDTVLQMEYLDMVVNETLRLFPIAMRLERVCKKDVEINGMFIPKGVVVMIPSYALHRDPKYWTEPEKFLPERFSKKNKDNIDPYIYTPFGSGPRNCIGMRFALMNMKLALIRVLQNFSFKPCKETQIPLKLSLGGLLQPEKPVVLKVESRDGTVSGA
# Sequence of Flap endonuclease 1 (Homo sapiens) (P39748 whole entry, looked up): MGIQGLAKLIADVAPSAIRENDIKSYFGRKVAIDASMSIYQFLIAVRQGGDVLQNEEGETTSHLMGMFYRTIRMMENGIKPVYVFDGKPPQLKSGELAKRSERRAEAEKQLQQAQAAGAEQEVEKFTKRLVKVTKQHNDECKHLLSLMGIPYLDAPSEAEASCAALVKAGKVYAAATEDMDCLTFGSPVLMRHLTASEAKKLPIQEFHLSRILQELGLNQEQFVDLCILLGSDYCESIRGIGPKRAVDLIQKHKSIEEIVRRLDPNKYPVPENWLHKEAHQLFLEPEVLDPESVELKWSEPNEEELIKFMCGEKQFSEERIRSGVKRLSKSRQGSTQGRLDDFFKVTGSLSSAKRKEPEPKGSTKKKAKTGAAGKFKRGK
# Sequence of DNA dC->dU-editing enzyme APOBEC-3G (Homo sapiens) (Q9HC16 whole entry, looked up): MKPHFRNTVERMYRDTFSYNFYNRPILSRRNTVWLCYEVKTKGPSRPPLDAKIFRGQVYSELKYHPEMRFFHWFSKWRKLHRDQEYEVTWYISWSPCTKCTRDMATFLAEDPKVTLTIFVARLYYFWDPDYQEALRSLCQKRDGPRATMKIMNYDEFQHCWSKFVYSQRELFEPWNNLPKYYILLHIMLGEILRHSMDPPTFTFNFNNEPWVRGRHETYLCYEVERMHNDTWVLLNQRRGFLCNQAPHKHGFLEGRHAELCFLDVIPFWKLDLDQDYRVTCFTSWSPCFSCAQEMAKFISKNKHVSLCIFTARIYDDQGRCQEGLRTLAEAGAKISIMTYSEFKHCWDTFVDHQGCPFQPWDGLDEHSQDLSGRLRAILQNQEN
compound,measurement,setting,value
Cc1ccc(S(=O)(=O)N2CCOCC2)cc1NC(=O)COC(=O)CCOc1ccc(C(C)(C)C)cc1,Potency,[1],inactive
same,Potency,[2],inactive
same,Potency,[3],inactive
CCCCN(C=O)c1c(CC)nc2c(OCc3ccc(C(F)(F)F)cc3)cccn12,Potency,[1],inactive
same,Potency,[2],inactive
same,Potency,[3],inactive
CCCOP(=O)(OCCC)C(Nc1cccc(C(F)(F)F)c1)c1ccc(C)cc1 (centres undefined),Potency,[1],inactive
same,Potency,[2],inactive
same,Potency,[3],inactive
CC(Nc1ccc(Cl)cc1)c1cc(Cl)ccc1O (centres undefined),Potency,[1],inactive
same,Potency,[2],inactive
same,Potency,[3],inactive
O=C(Nc1ncccc1O)c1c(O)c2ccccc2[nH]c1=O,Potency,[1],inactive
same,Potency,[2],100 µM (active)
same,Potency,[3],inactive
O=C(NC1CCCCC1)C(c1ccc(C(F)(F)F)cc1)n1c(=O)c(-c2ccco2)nc2ccccc21 (centres undefined),Potency,[1],inactive
same,Potency,[2],inactive
same,Potency,[3],inactive
CCCN(CC(=O)Nc1ccccc1C)C(=O)c1oc2ccc(OCC)cc2c1C,Potency,[1],inactive
same,Potency,[2],inactive
same,Potency,[3],inactive
COc1ccc(CCC(=O)N(C)CC(=O)Nc2ccc(Cl)c(C(F)(F)F)c2)cc1,Potency,[1],inactive
same,Potency,[2],inactive
same,Potency,[3],inactive
Cc1cc(C)c2nc(C(F)(F)F)nc(N3CC(C)OC(C)C3)c2c1 (centres undefined),Potency,[1],inactive
same,Potency,[2],inactive
same,Potency,[3],inactive
CC(C)CCNC(=O)C(CC(C)C)N(Cc1ccc2c(c1)OCO2)C(=O)c1snc(C(N)=O)c1N (centres undefined),Potency,[1],inactive
same,Potency,[2],inactive
same,Potency,[3],inactive
CCCCC[C@H](C)N1C[C@@H](COCc2ccccc2)Oc2cc(N3CC[C@H](N(C)C)C3)ccc2S1(=O)=O,Potency,[1],inactive
same,Potency,[2],inactive
same,Potency,[3],inactive
COc1ccc(CN(C)C(=O)c2ccc(OCC(=O)Nc3cccc(C(F)(F)F)c3)c(OC)c2)c(OC)c1,Potency,[1],inactive
same,Potency,[2],inactive
same,Potency,[3],inactive
CCOC(=O)C(C)Sc1ncc(OC)c(Sc2ccc(Cl)cc2)n1 (centres undefined),Potency,[1],inactive
same,Potency,[2],inactive
same,Potency,[3],inactive
CCN1/C(=C\c2ccc3ccccc3[n+]2CC)Sc2cc(C)ccc21,Potency,[4],21.3 µM (active)
same,Potency,[1],inactive
same,Potency,[2],inactive
CC(NC(=O)COC(=O)C1CCN(c2ccc(C(F)(F)F)cn2)CC1)c1ccc(Br)cc1 (centres undefined),Potency,[1],inactive
same,Potency,[2],inactive
same,Potency,[3],inactive
Cc1ccc(C)c(-c2csc(N)c2C(=O)OC(C)C)c1,Potency,[1],inactive
same,activation,[2],"7.03% [at 17.1 µM, percent relative to cAMP agonist control] (inactive)"
same,activation,[3],30% [at 30.8 µM] (inactive)
COc1ccc2c(c1)OCC(Cc1ccc(OC)c(OC)c1)C2=O (centres undefined),Potency,[5],15.8 µM (active)
same,outcome,[6],inactive
same,Potency,[7],inactive
same,Potency,[8],inactive
same,Potency,[1],inactive
same,Potency,[2],inactive
COc1ccccc1NS(=O)(=O)c1ccc2ccccc2c1,Potency,[1],inactive
same,activation,[2],"0% [at 17.1 µM, percent relative to cAMP agonist control] (inactive)"
same,activation,[3],16.4% [at 30.8 µM] (inactive)
Cc1nn(C)cc1N1C(=O)c2cccc3c(N)ccc(c23)C1=O,Potency,[9],6.51 µM (active)
same,Potency,[1],112 µM (active)
same,Potency,[2],100 µM (active)
COc1cc(C(=O)N(C)CCOc2ccccc2)ccc1OCC(=O)Nc1cccc(C(F)(F)F)c1,Potency,[1],inactive
same,Potency,[2],inactive
same,Potency,[3],inactive
CCOC(=O)c1c(NC(=O)C2C3C=CC(C3)C2C(=O)O)sc2c1CCC(CC)C2 (centres undefined),Potency,[1],inactive
same,Potency,[2],inactive
same,Potency,[3],inactive
CCOC(=O)c1c(C)[nH]c(C)c1C(=O)COC(=O)c1cc(OC)cc(OC)c1,Potency,[1],inactive
same,Potency,[2],inactive
same,Potency,[3],inactive
COc1ccccc1-c1nc2ccccc2n(CC(C)C)c1=O,Potency,[1],inactive
same,Potency,[2],inactive
same,Potency,[3],inactive
CCC(CO)Oc1cc(NCc2ccc(C(C)(C)C)cc2)c2ncn(C(C)C)c2c1 (centres undefined),Potency,[1],inactive
same,Potency,[2],inactive
same,Potency,[3],inactive
CCCCC[C@@H](C)N1C[C@H](COCc2ccccc2)Oc2cc(N3CC[C@H](N(C)C)C3)ccc2S1(=O)=O,Potency,[1],inactive
same,Potency,[2],inactive
same,Potency,[3],inactive
CCOc1ccc(C(=O)CCN2CCCCCC2)cc1,Potency,[1],inactive
same,Potency,[2],inactive
same,Potency,[3],inactive
CCCCOc1ccc(C(=O)N/N=C/c2cn[nH]c2-c2ccc(OC)c(OC)c2)cc1,Potency,[1],inactive
same,Potency,[2],inactive
same,Potency,[3],inactive
CC1COc2ccccc2N1S(=O)(=O)c1ccc(Cl)cc1 (centres undefined),Potency,[1],inactive
same,Potency,[2],inactive
same,Potency,[3],inactive
COC1/C=C/OC2(C)Oc3c(C)c(O)c4c(O)c(c(/C=N/N5CCN(C)CC5)c(O)c4c3C2=O)NC(=O)/C(C)=C/C=C/C(C)C(O)C(C)C(O)C(C)C(OC(C)=O)C1C (centres undefined),outcome,[10],inactive
same,Potency,[1],inactive
same,Potency,[2],inactive
Cc1cccc(C)c1Nc1c(-c2ccc(Cl)s2)nc2ncccn12,Potency,[1],inactive
same,Potency,[11],inactive
Cc1ccc(S(=O)(=O)c2nc(-c3ccco3)oc2SC(C)C)cc1,Potency,[1],inactive
same,activation,[2],"4.44% [at 17.1 µM, percent relative to cAMP agonist control] (inactive)"
same,activation,[3],16.5% [at 30.8 µM] (inactive)
CCN1CCN(S(=O)(=O)c2ccc(Cl)c(C(=O)N(C)Cc3cccc(Cl)c3Cl)c2)CC1,Potency,[1],inactive
same,Potency,[2],inactive
same,Potency,[3],inactive
CN(N=Nc1ccc([N+](=O)[O-])cc1)c1ccccc1,Potency,[9],13 µM (active)
same,Potency,[1],112 µM (active)
same,Potency,[2],100 µM (active)
same,Potency,[12],inactive
CN(CC(=O)Nc1ccccc1Cl)C(=O)c1ccc(-c2cccc(C(F)(F)F)c2)o1,Potency,[1],inactive
same,Potency,[2],inactive
same,Potency,[3],inactive
CN1C(=O)/C(=C2/C=Cc3ccccc3N2CCCS(=O)(=O)O)SC1=S,Potency,[1],inactive
same,Potency,[2],inactive
same,Potency,[3],inactive
COc1ccc(C(=O)c2ccccc2Cl)cc1OC,Potency,[1],inactive
same,Potency,[2],inactive
same,Potency,[3],inactive
COc1ccc(/C=C/C(=O)c2ccccc2)c(OC)c1,Potency,[1],inactive
same,activation,[2],"0.603% [at 17.1 µM, percent relative to cAMP agonist control] (inactive)"
same,activation,[3],-1.52% [at 30.8 µM] (inactive)
